Source: PubChem BioAssay
ssDAF-12 act – activates DAF-12 receptor from parasite S. stercoralis; activation, % at 6.8 µM; HEK293 ssDAF-12/GRIP1 lit1-tk-luc reporter, luminescence; % of 3 µM dafachronic acid response; 1% of 370,000 active;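 active means activation above the mean over all tested compounds plus 3 SD, cut at about 0.9% in these data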;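 further: 0% = DMSO-only wells and 100% = 3 µM delta7-dafachronic acid wells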
DAX1 inh-1 – blocks DAX1 repression of SF-1 activated StAR promoter; HEK293T StAR-luciferase reporter, SF-1/DAX-1 repression relief; inhibition, % at 6.8 µM; 1.1% of 370,000 active;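 active means inhibition above the mean over all tested compounds plus 3 SD, cut at about 3.6% in these data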;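 further: 0% = DAX-1 cells with DMSO and 100% = cells lacking DAX-1 with DMSO; higher inhibition means more luminescence from relief of DAX-1 repression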
DAX1 inh-2 – inhibits human nuclear receptor DAX1; P51843; HEK293 Gal4-DAX1 luciferase reporter, luminescence; inhibition, % at 6.75 µM; 0.99% of 340,000 active; AID 504766;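 active means inhibition above the mean over all tested compounds plus 3 SD, cut at about 4.2% in these data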;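 further: 0% = DAX1-transfected cells with DMSO and 100% = empty-vector control cells with DMSO; inhibition shows as a rise in luminescence from relieved DAX1 repression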
Target sequence (P51843 207-470 limits assumed): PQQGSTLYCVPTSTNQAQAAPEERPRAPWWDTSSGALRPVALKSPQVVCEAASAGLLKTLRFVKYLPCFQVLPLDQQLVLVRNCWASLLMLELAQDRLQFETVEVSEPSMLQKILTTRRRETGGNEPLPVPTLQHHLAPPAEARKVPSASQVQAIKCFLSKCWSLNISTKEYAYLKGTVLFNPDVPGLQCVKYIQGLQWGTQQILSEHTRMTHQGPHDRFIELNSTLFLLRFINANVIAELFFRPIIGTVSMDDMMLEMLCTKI
hgDAF-12 ag – hgDAF-12 agonism, primary luciferase screen; HEK293 GAL4-hgDAF12 UAS-luciferase reporter, agonist luminescence; normalized to butyrate control; activation, % at 6.8 µM; AID 687014; 1.8% of 370,000 active;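 active means activation above a cutoff set at the mean of all screened compounds plus 3 SD, cut at about 10% in these data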;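 further: 0% = DMSO wells and 100% = sodium butyrate wells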
hcDAF12 agonist – activates DAF-12 receptor from parasite H. contortus; HEK293 hcDAF-12 lit1-tk-luc reporter, luminescence; 0% DMSO, 100% Δ7-dafachronic acid; activation, % at 6.8 µM; 1.4% of 370,000 active;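 active means activation above the mean of all tested compounds plus 3 SD, cut at about 5.5% in these data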;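 further: 100% = response to 3 µM Δ7-dafachronic acid high control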
FXN GAA850 act – increases GAA850 frataxin promoter reporter activity; AID 540364; 0.56% of 360,000 active; activation, % at 6 µM; HEK293 lucGAA850 FXN promoter luciferase reporter, 24 h; percent of 10 µM SAHA response;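 active means activation above the average of all compounds screened plus 3 SD, cutoff fixed separately per campaign, cut at about 7.5% in these data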;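 further: 0% = DMSO wells and 100% = 10 µM SAHA wells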
hgDAF12 ag – hgDAF-12 agonism, confirmation assay; shares compounds with hgDAF-12 ag; HEK293 GAL4-hgDAF12 luciferase reporter, agonist mode; percent of butyrate response; activation, % at 6.8 µM; 80% of 3,300 active;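 active means mean activation over triplicate wells above the hit cutoff derived from the earlier primary screen, cut at about 11% in these data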;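 further: 0% = DMSO low control and 100% = 2 mM sodium butyrate high control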
LXR ag 2 – activates human LXR-beta, counter-screen for DAF-12 agonists | 3,300 tested, under 10 active | shares compounds with hgDAF-12 ag | activation, % at 6.8 µM | AID 743051 | HEK293 Gal4-LXR luciferase reporter, 24 h;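 active means mean activation of the triplicate above a set limit carried over from the primary screen, none filed active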
Numbers without * were called inactive. A selection: hits, their analogues and other compounds. The true share with any hit is near 4.5%.

How did CCc1ccc(C(=O)Nc2cc(C)ccc2F)s1 do in these assays?
ssDAF-12 act: 0; DAX1 inh-1: 1; DAX1 inh-2: 1; hgDAF-12 ag: 16*; hcDAF12 agonist: 4; FXN GAA850 act: 3; hgDAF12 ag: 7; LXR ag 2: 0

What do the screens show for `Cc1ccc(NC(=O)Nc2ccc(Cl)c(Cl)c2)nc1`?
ssDAF-12 act: -1; DAX1 inh-1: 0; DAX1 inh-2: -1; hgDAF-12 ag: 1; hcDAF12 agonist: 0; FXN GAA850 act: 2

Results for O=C(OCc1ccccn1)c1ccc(COc2ccc3ccccc3c2)o1 ?
ssDAF-12 act: 0; DAX1 inh-1: 3; DAX1 inh-2: 2; hgDAF-12 ag: 14*; hcDAF12 agonist: 4; FXN GAA850 act: 6; hgDAF12 ag: 11*; LXR ag 2: 0

Results for Cn1c(CN2CCN(C(=O)c3ccccc3Cl)CC2)nc2cc([N+](=O)[O-])ccc21 ?
ssDAF-12 act: -2; DAX1 inh-1: 0; DAX1 inh-2: 0; hgDAF-12 ag: 0; hcDAF12 agonist: 0; FXN GAA850 act: 2

What do the screens show for `N#CCC[C@@H]1CC[C@]2(CCCN(Cc3ccccc3)C2)O1`?
ssDAF-12 act: 0; DAX1 inh-1: -1; hgDAF-12 ag: 0; hcDAF12 agonist: -3

How did CC1=CC(C)(C)Nc2ccc(OC(=O)CN3C(=O)c4cccc5cccc(c45)C3=O)cc21 do in these assays?
ssDAF-12 act: -1; DAX1 inh-1: -1; DAX1 inh-2: -1; hgDAF-12 ag: -4; hcDAF12 agonist: -2; FXN GAA850 act: 2

What do the screens show for `COc1ccc(C2N=C(c3ccccc3)NO2)cc1OC` (configuration not stated)?
ssDAF-12 act: 1; DAX1 inh-1: 2; DAX1 inh-2: 5.9*; hgDAF-12 ag: 14*; hcDAF12 agonist: 6.1*; FXN GAA850 act: 4; hgDAF12 ag: 12*; LXR ag 2: 1

How did Cc1ccc(SCc2cn3cc(Cl)ccc3n2)cc1 do in these assays?
ssDAF-12 act: 0; DAX1 inh-1: 0; DAX1 inh-2: -2; hgDAF-12 ag: 4; hcDAF12 agonist: 1; FXN GAA850 act: 4

Results for CCc1ccc(C(=O)Nc2cc3c(cc2Cl)OCCCO3)cc1 ?
ssDAF-12 act: 1; DAX1 inh-1: 3; DAX1 inh-2: 4; hgDAF-12 ag: 14*; hcDAF12 agonist: 3; FXN GAA850 act: 6; hgDAF12 ag: 14*; LXR ag 2: 1

What do the screens show for `CCOC(=O)CC[C@H]1CC[C@]2(CCCN(S(=O)(=O)C3CCCCC3)C2)O1`?
ssDAF-12 act: -1; DAX1 inh-1: -1; hgDAF-12 ag: 0; hcDAF12 agonist: 0

What do the screens show for `Cc1cccc(NC(=S)NNC(=O)c2sccc2C)c1`?
ssDAF-12 act: 0; DAX1 inh-1: 2; DAX1 inh-2: 3; hgDAF-12 ag: 13*; hcDAF12 agonist: 3; FXN GAA850 act: 6; hgDAF12 ag: 6; LXR ag 2: 0

Results for O=c1sc2ccccc2n1CCOc1ccccc1 ?
ssDAF-12 act: 0; DAX1 inh-1: 3; DAX1 inh-2: 2; hgDAF-12 ag: 15*; hcDAF12 agonist: 5.6*; FXN GAA850 act: 3; hgDAF12 ag: 12*; LXR ag 2: 1

Results for COc1ccc(N2Cc3ccccc3C2)cc1Cl ?
ssDAF-12 act: 0; DAX1 inh-1: -2; DAX1 inh-2: 0; hgDAF-12 ag: 14*; hcDAF12 agonist: 0; FXN GAA850 act: 4; hgDAF12 ag: 6; LXR ag 2: 0

What do the screens show for `O/N=C/c1ccc(OCc2ccccc2)c(Cl)c1`?
ssDAF-12 act: 1.4*; DAX1 inh-1: 2; DAX1 inh-2: 5.0*; hgDAF-12 ag: 15*; hcDAF12 agonist: 4; FXN GAA850 act: 5; hgDAF12 ag: 13*; LXR ag 2: 1
